target: AgAbp1; experiment: SPOT peptide array binding signal intensity (averaged, normalized) (arbitrary units (background-subtracted, floor 0; scale differs between SH3 domains)); higher = stronger binding of the SH3 domain to the peptide
Outline: (§1)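 Binding signal refers to normalized, background-subtracted spot intensity averaged over replicates, expressed in arbitrary units that differ between domains. GST-fused SH3 domains from four yeast species were incubated at 10 μg/ml overnight at 4°C on cellulose membranes of synthetic 15-mer peptides with cysteines replaced by serines. Bound protein was detected with anti-GST antibody, an HRP anti-mouse secondary and luminol, and quantified with Genespotter.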

Binder	SPOT peptide array binding signal intensity
VRVKKRPLIRPLNSS	450

target: AgBbc1; experiment: as above
Outline: as §1

Binder	SPOT peptide array binding signal intensity
VRVKKRPLIRPLNSS	184

target: AgBem1-D1; experiment: as above
Outline: as §1

Binder	SPOT peptide array binding signal intensity
VRVKKRPLIRPLNSS	244

target: AgBzz1-D1; experiment: as above
Outline: as §1

Binder	SPOT peptide array binding signal intensity
VRVKKRPLIRPLNSS	6.5

target: AgBzz1-D2; experiment: as above
Outline: as §1

Binder	SPOT peptide array binding signal intensity
VRVKKRPLIRPLNSS	215

target: AgCyk3; experiment: as above
Outline: as §1

Binder	SPOT peptide array binding signal intensity
VRVKKRPLIRPLNSS	6

target: AgFus1; experiment: as above
Outline: as §1

Binder	SPOT peptide array binding signal intensity
VRVKKRPLIRPLNSS	223

target: AgHof1; experiment: as above
Outline: as §1

Binder	SPOT peptide array binding signal intensity
VRVKKRPLIRPLNSS	48.5

target: AgHse1; experiment: as above
Outline: as §1

Binder	SPOT peptide array binding signal intensity
VRVKKRPLIRPLNSS	646

target: AgLsb1; experiment: as above
Outline: as §1

Binder	SPOT peptide array binding signal intensity
VRVKKRPLIRPLNSS	2.5

target: AgLsb4; experiment: as above
Outline: as §1

Binder	SPOT peptide array binding signal intensity
VRVKKRPLIRPLNSS	81

target: AgMyo5; experiment: as above
Outline: as §1

Binder	SPOT peptide array binding signal intensity
VRVKKRPLIRPLNSS	0.5

target: AgNbp2; experiment: as above
Outline: as §1

Binder	SPOT peptide array binding signal intensity
VRVKKRPLIRPLNSS	220

target: AgRvs167; experiment: as above
Outline: as §1

Binder	SPOT peptide array binding signal intensity
VRVKKRPLIRPLNSS	2.33

target: AgSho1; experiment: as above
Outline: as §1

Binder	SPOT peptide array binding signal intensity
VRVKKRPLIRPLNSS	53

target: AgSla1-D1-D2; experiment: as above
Outline: as §1

Binder	SPOT peptide array binding signal intensity
VRVKKRPLIRPLNSS	442

target: AgSla1-D3; experiment: as above
Outline: as §1

Binder	SPOT peptide array binding signal intensity
VRVKKRPLIRPLNSS	12.8

target: CaAbp1-D1; experiment: as above
Outline: as §1

Binder	SPOT peptide array binding signal intensity
VRVKKRPLIRPLNSS	1520

target: CaAbp1-D2; experiment: as above
Outline: as §1

Binder	SPOT peptide array binding signal intensity
VRVKKRPLIRPLNSS	1190

target: CaBbc1; experiment: as above
Outline: as §1

Binder	SPOT peptide array binding signal intensity
VRVKKRPLIRPLNSS	278

target: CaBem1-D1; experiment: as above
Outline: as §1

Binder	SPOT peptide array binding signal intensity
VRVKKRPLIRPLNSS	378

target: CaBzz1-D1; experiment: as above
Outline: as §1

Binder	SPOT peptide array binding signal intensity
VRVKKRPLIRPLNSS	153

target: CaBzz1-D2; experiment: as above
Outline: as §1

Binder	SPOT peptide array binding signal intensity
VRVKKRPLIRPLNSS	101

target: CaCyk3; experiment: as above
Outline: as §1

Binder	SPOT peptide array binding signal intensity
VRVKKRPLIRPLNSS	132

target: CaFus1; experiment: as above
Outline: as §1

Binder	SPOT peptide array binding signal intensity
VRVKKRPLIRPLNSS	381

target: CaHof1; experiment: as above
Outline: as §1

Binder	SPOT peptide array binding signal intensity
VRVKKRPLIRPLNSS	1

target: CaHse1; experiment: as above
Outline: as §1

Binder	SPOT peptide array binding signal intensity
VRVKKRPLIRPLNSS	15

target: CaLsb1; experiment: as above
Outline: as §1

Binder	SPOT peptide array binding signal intensity
VRVKKRPLIRPLNSS	2

target: CaLsb4; experiment: as above
Outline: as §1

Binder	SPOT peptide array binding signal intensity
VRVKKRPLIRPLNSS	104

target: CaMyo5; experiment: as above
Outline: as §1

Binder	SPOT peptide array binding signal intensity
VRVKKRPLIRPLNSS	1.5

target: CaNbp2; experiment: as above
Outline: as §1

Binder	SPOT peptide array binding signal intensity
VRVKKRPLIRPLNSS	311

target: CaRvs167; experiment: as above
Outline: as §1

Binder	SPOT peptide array binding signal intensity
VRVKKRPLIRPLNSS	8.5

target: CaRvs167-3; experiment: as above
Outline: as §1

Binder	SPOT peptide array binding signal intensity
VRVKKRPLIRPLNSS	183

target: CaSho1; experiment: as above
Outline: as §1

Binder	SPOT peptide array binding signal intensity
VRVKKRPLIRPLNSS	370

target: CaSla1-D1-D2; experiment: as above
Outline: as §1

Binder	SPOT peptide array binding signal intensity
VRVKKRPLIRPLNSS	534

target: CaSla1-D3; experiment: as above
Outline: as §1

Binder	SPOT peptide array binding signal intensity
VRVKKRPLIRPLNSS	0.25

target: ScAbp1; experiment: as above
Outline: as §1

Binder	SPOT peptide array binding signal intensity
VRVKKRPLIRPLNSS	138

target: ScBbc1; experiment: as above
Outline: as §1

Binder	SPOT peptide array binding signal intensity
VRVKKRPLIRPLNSS	82

target: ScBem1-D1; experiment: as above
Outline: as §1

Binder	SPOT peptide array binding signal intensity
VRVKKRPLIRPLNSS	70

target: ScBzz1-D1; experiment: as above
Outline: as §1

Binder	SPOT peptide array binding signal intensity
VRVKKRPLIRPLNSS	11.5

target: ScBzz1-D2; experiment: as above
Outline: as §1

Binder	SPOT peptide array binding signal intensity
VRVKKRPLIRPLNSS	11

target: ScCyk3; experiment: as above
Outline: as §1

Binder	SPOT peptide array binding signal intensity
VRVKKRPLIRPLNSS	91.5

target: ScFus1; experiment: as above
Outline: as §1

Binder	SPOT peptide array binding signal intensity
VRVKKRPLIRPLNSS	156

target: ScHof1; experiment: as above
Outline: as §1

Binder	SPOT peptide array binding signal intensity
VRVKKRPLIRPLNSS	0.75

target: ScHse1; experiment: as above
Outline: as §1

Binder	SPOT peptide array binding signal intensity
VRVKKRPLIRPLNSS	1480

target: ScLsb1; experiment: as above
Outline: as §1

Binder	SPOT peptide array binding signal intensity
VRVKKRPLIRPLNSS	57.8

target: ScLsb2; experiment: as above
Outline: as §1

Binder	SPOT peptide array binding signal intensity
VRVKKRPLIRPLNSS	5.5

target: ScLsb3; experiment: as above
Outline: as §1

Binder	SPOT peptide array binding signal intensity
VRVKKRPLIRPLNSS	312

target: ScLsb4; experiment: as above
Outline: as §1

Binder	SPOT peptide array binding signal intensity
VRVKKRPLIRPLNSS	19

target: ScMyo3; experiment: as above
Outline: as §1

Binder	SPOT peptide array binding signal intensity
VRVKKRPLIRPLNSS	3

target: ScMyo5; experiment: as above
Outline: as §1

Binder	SPOT peptide array binding signal intensity
VRVKKRPLIRPLNSS	1.5

target: ScNbp2; experiment: as above
Outline: as §1

Binder	SPOT peptide array binding signal intensity
VRVKKRPLIRPLNSS	312

target: ScPex13; experiment: as above
Outline: as §1

Binder	SPOT peptide array binding signal intensity
VRVKKRPLIRPLNSS	0.25

target: ScRvs167; experiment: as above
Outline: as §1

Binder	SPOT peptide array binding signal intensity
VRVKKRPLIRPLNSS	15.5

target: ScSho1; experiment: as above
Outline: as §1

Binder	SPOT peptide array binding signal intensity
VRVKKRPLIRPLNSS	386

target: ScSla1-D1-D2; experiment: as above
Outline: as §1

Binder	SPOT peptide array binding signal intensity
VRVKKRPLIRPLNSS	330

target: ScSla1-D3; experiment: as above
Outline: as §1

Binder	SPOT peptide array binding signal intensity
VRVKKRPLIRPLNSS	16

target: SpAbp1-D1; experiment: as above
Outline: as §1

Binder	SPOT peptide array binding signal intensity
VRVKKRPLIRPLNSS	388

target: SpBbc1; experiment: as above
Outline: as §1

Binder	SPOT peptide array binding signal intensity
VRVKKRPLIRPLNSS	9.75

target: SpBzz1-D1; experiment: as above
Outline: as §1

Binder	SPOT peptide array binding signal intensity
VRVKKRPLIRPLNSS	150

target: SpBzz1-D2; experiment: as above
Outline: as §1

Binder	SPOT peptide array binding signal intensity
VRVKKRPLIRPLNSS	≤ 0

target: SpCyk3; experiment: as above
Outline: as §1

Binder	SPOT peptide array binding signal intensity
VRVKKRPLIRPLNSS	≤ 0

target: SpHof1; experiment: as above
Outline: as §1

Binder	SPOT peptide array binding signal intensity
VRVKKRPLIRPLNSS	188

target: SpHof1-2; experiment: as above
Outline: as §1

Binder	SPOT peptide array binding signal intensity
VRVKKRPLIRPLNSS	12.5

target: SpHof1-3; experiment: as above
Outline: as §1

Binder	SPOT peptide array binding signal intensity
VRVKKRPLIRPLNSS	373

target: SpHse1; experiment: as above
Outline: as §1

Binder	SPOT peptide array binding signal intensity
VRVKKRPLIRPLNSS	279

target: SpLsb1; experiment: as above
Outline: as §1

Binder	SPOT peptide array binding signal intensity
VRVKKRPLIRPLNSS	14.5

target: SpLsb4; experiment: as above
Outline: as §1

Binder	SPOT peptide array binding signal intensity
VRVKKRPLIRPLNSS	135

target: SpMyo1; experiment: as above
Outline: as §1

Binder	SPOT peptide array binding signal intensity
VRVKKRPLIRPLNSS	5.5

target: SpNbp2; experiment: as above
Outline: as §1

Binder	SPOT peptide array binding signal intensity
VRVKKRPLIRPLNSS	773

target: SpPex13; experiment: as above
Outline: as §1

Binder	SPOT peptide array binding signal intensity
VRVKKRPLIRPLNSS	17

target: SpRvs167; experiment: as above
Outline: as §1

Binder	SPOT peptide array binding signal intensity
VRVKKRPLIRPLNSS	3.67

target: SpSla1-D1-D2; experiment: as above
Outline: as §1

Binder	SPOT peptide array binding signal intensity
VRVKKRPLIRPLNSS	≤ 0

target: SpSla1-D3; experiment: as above
Outline: as §1

Binder	SPOT peptide array binding signal intensity
VRVKKRPLIRPLNSS	2
